Assay outcomes (PubChem)
Compounds with a hit are over-represented: about 7.3% of the library has one in this group of screens.
HCMV inh: qHTS Assay for inhibitors of the human cytomegalovirus (HCMV) | activity change, negative = inhibition, % at 57.5 µM | HFF cells, HCMV-luciferase reporter, 72 h; hits give low values | AID 1259415, 2018 | hit rate 4.5% among 410,000; in the data active = activity change below about -60%; inconclusive = no clear call, values can overlap the other calls; inactive = above about -39%
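HFF cells seeded 16 h at 37C, treated with compounds, infected with luciferase-reporter HCMV at MOI 1 PFU/cell; luciferase read at 72 h post infection, normalized to buffer-only and Salinomycin controls.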
FMDV inh: High Throughput Screening for Foot and Mouth Disease Virus Antivirals; FMDV antiviral cell-based qHTS; Potency, µM (titrated, usually from 57.9 µM), most hits filed as inhibitors; hit rate 1.2% among 410,000; calls by dose curve; tested in HEK293T cells; note: read-out not given here; nearly all actives have a fitted effect of over 45% in size
Vaccinia mCherry: qHTS for Stage-Specific Inhibitors of Vaccinia Orthopoxvirus: mCherry Reporter Primary qHTS; AID 720579, 2013; hit rate 0.63% among 310,000; Potency, µM (highest dose often 36.5 µM), hits mostly inhibitors; Vaccinia virus mCherry reporter infection, fluorescence; calls by dose curve; tested in A549 cells; note: nearly all actives have a fitted effect of over 35% in size
HCV inh: qHTS Assay for Inhibitors of Hepatitis C Virus (HCV). Huh7.5.1 HCVcc-Cre infection, luciferase reporter, 44 h. Potency, µM (top dose mostly 41.8 µM), most hits filed as inhibitors. hit rate 3.4% among 340,000. AID 651820, 2012; active = well fitted inhibition curve with a large enough effect; inconclusive = small, poorly fitted or top-dose-only effect, or another doubt; inactive = no such curve, though single readings can be large or run the other way
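Luciferase read-out (15 sec integration) after a 15 min room-temperature substrate step quantifies HCVcc-Cre infection. Cells, 1,000 per well, had compound added 4 h post-plating, then virus at ~0.5 moi, and were cultured 44 h.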
VACV Venus inh: qHTS for Stage-Specific Inhibitors of Vaccinia Orthopoxvirus: Venus Reporter Primary qHTS | Vaccinia virus Venus reporter expression, fluorescence | Potency, µM (titrated, usually from 36.5 µM), most hits filed as inhibitors | hit rate 0.46% among 330,000; calls by dose curve; tested in A549 cells; note: nearly all actives have a fitted effect of over 30% in size
Hits are given with their value; – = inactive; ? = inconclusive; · = no result given; + = active, no number; ! = a repeat was not active; [ ] = remark or other dose.

SMILES	HCMV inh	FMDV inh	Vaccinia mCherry	HCV inh	VACV Venus inh
COc1ccc(N(CC(=O)N/N=C/c2ccc(F)cc2)S(=O)(=O)c2ccccc2)cc1	-69	–	–	–	–
Cc1cccc(N2CCN(C(=O)C3CCN(c4ncnc5c4nc4n5CCCCC4)CC3)CC2)c1C	-76.5!	20µM	–	7.08µM	?
COc1ccc(C(=O)c2oc3ccccc3c2NC(C)=O)cc1	–	–	–	6.3µM	–
COc1cc(-c2ccno2)ccc1S(=O)(=O)N1CCN(c2ccc(F)cc2)CC1	–	–	–	·	–
Clc1nc(NCc2ccco2)c2[nH]cnc2n1	·	·	–	·	–
COc1ccc2nc(-c3ccccc3)[nH]c(=O)c2c1	–	–	–	2.82µM	–
Cc1c(C(=O)NCc2ccccn2)sc(=O)n1Cc1ccc(-c2ccccc2)cc1	–	–	–	·	–
CC(=O)n1c2ccccc2c2ccccc21	–	–	–	?	–
CCc1nc2ccccc2c(C(=O)OCC(=O)Nc2cccc(S(=O)(=O)NC3=NCCCCC3)c2)c1C	?	25.1µM	?	8.91µM	?
O=C(N/N=C/c1sc2ccccc2c1O)c1cccc2ccccc12	-104	–	?	1.8µM	?
CC(=O)c1c(C)[nH]c(C(=O)OCC(=O)Nc2cc(S(=O)(=O)N3CCCC3)ccc2Cl)c1C	?	?	–	1.4µM	–
CCC1Sc2ccc(S(=O)(=O)Nc3ccc(OC)cc3)cc2NC1=O (stereo unspecified)	–	–	·	–	·
COc1cccc(-c2ccnc(-n3ncc(C(=O)NCC4(N5CCCCC5)CCCC4)c3C)n2)c1	·	–	–	·	–
Cc1cccc(CNC(=O)c2cnn(-c3nccc(-c4cc(C)sc4C)n3)c2C)n1	·	–	–	·	–
CCCCCCc1ccc(N2C[C@H](Cc3ccccc3)[C@@H](CC(=O)NCc3ccc(OC)cc3)C2=O)cc1	–	–	?	2.8µM	?
CCOc1ccc(C(=O)Nc2c(C(=O)Nc3ccccc3OC)oc3ccccc23)cc1OCC	–	–	–	·	–
COc1ccccc1CNC(=O)c1ccc(CSc2nc3ccncc3n2Cc2cccc(F)c2)cc1	–	–	–	·	–
Cc1ccccc1NS(=O)(=O)c1ccc(S(=O)(=O)N2CCCC2)cc1	–	?	–	·	–
COc1cccc(NC(=O)c2oc3ccccc3c2NC(=O)C(C)(C)C)c1	?	–	–	8.9µM	–
NC(C(=O)O)c1ccc(P(=O)(O)O)cc1 (stereo unspecified)	·	–	–	·	–
COc1ccccc1NC(=O)Cn1c(=O)n(CCc2ccccc2)c(=O)c2c3c(sc21)CN(C(C)=O)CC3	-91.6	?	–	·	–
O=C(O)CCCCN1C(=O)C=CC1=O	–	·	·	·	·
O=C(CCl)N(c1ccc(Cl)cc1)c1c[nH]c2ccccc12	-105	?	?	2.5µM	13µM
CCCn1c(SCC(=O)Nc2cccc(S(=O)(=O)NC3=NCCCCC3)c2)nc2ccccc2c1=O	–	31.6µM	–	–	–
CC(NC(=O)NC(N)=O)(C(F)(F)F)C(F)(F)F	–	·	–	–	–
SMILES	HCMV inh	FMDV inh	Vaccinia mCherry	HCV inh	VACV Venus inh
CC(C)c1ccc(NC(=O)c2cc(S(=O)(=O)N3CCCC3)c[nH]2)cc1	-77	–	–	?	–
CC(NC(=O)C1CCN(S(=O)(=O)c2cc([N+](=O)[O-])ccc2Cl)CC1)c1ccccc1 (stereo unspecified)	–	–	–	–	–
O=C(O)Cc1c[nH]c2ccccc12	·	–	–	–	–
CC(=O)N1CCc2c(sc3c2c(=O)n(CCc2ccccc2)c(=O)n3Cc2ccc(F)cc2)C1	-60.6	?	–	·	–
Clc1ccc(CN2CCN(c3ncccn3)CC2)cc1Cl	–	–	–	–	–
O=C(NCc1ccccn1)C1CCN(S(=O)(=O)c2cc(Cl)ccc2Cl)CC1	-62	–	–	?	–
COc1ccc(-c2cc(=O)c3c(OC)c(OC)c(OC)c(OC)c3o2)cc1	–	–	–	10µM	–
Cc1c(NC(=O)NC(=O)c2ccc(F)cc2)c(=O)n(-c2ccccc2)n1C	–	–	·	–	–
O=C1C=C2C=C[C@@H]3CC2(O1)[C@H]1CCCCN31	-94	?	?	?	–
Cc1cccc(N2CCN(C(=O)CSCc3c(C)noc3C)CC2)c1C	·	?	–	3.98µM	–
CCOc1ccc(NC(=O)COC(=O)c2ccccc2OCc2ccccc2Br)cc1	·	·	–	·	–
Clc1ccc(SCc2cn3ccccc3n2)cc1	–	–	–	–	–
O=C(COc1ccccc1F)Nc1ccc2c(c1)CCC2	–	–	–	–	–
Cc1oc2ncn(CC(C)C)c(=O)c2c1C(=O)NCCCN1CCC(C)CC1	–	–	–	·	–
COc1ccc(CN2CCN(S(=O)(=O)c3ccc(F)cc3)CC2)cc1OC	-60	–	–	–	–
COc1ccc(COC(=O)C2=C(C)NC(=O)NC2c2cccc(Br)c2)cc1 (stereo unspecified)	–	?	·	10µM	·
COc1ccccc1NC(=O)c1sc(-c2ccc(Cl)cc2)cc1N	–	–	–[7.34 µM]	·	–[7.34 µM]
CCOc1ccc(CCNC(=O)c2cc3sc(CC)cc3n2C)cc1OCC	–	–	–[7.34 µM]	·	–[7.34 µM]
O=C(NCc1ccccn1)c1cnn(-c2nccc(-c3cc4ccccc4o3)n2)c1C1CC1	·	–	–	·	–
Cc1cccc2cc(CN(CC3CCCO3)C(=O)c3cccc(F)c3)c(N(C)C)nc12 (stereo unspecified)	·	–	–	·	–
O=C(CC1(O)C(=O)Nc2cc(Cl)cc(Cl)c21)c1ccccc1O (stereo unspecified)	–	–	·	25µM	–
COc1cc(C(C)=O)ccc1COc1ccc(C(=O)OCC(=O)NC2CCS(=O)(=O)C2)cc1OC (stereo unspecified)	–	–	–	–	–
CCn1cc(S(=O)(=O)c2ccc(OC)cc2)c(=O)c2cc(F)c(N3CCC(C)CC3)cc21	–	–	–	·	–
CCCNC(=O)C[C@H]1CC[C@@H]2[C@H](COC[C@@H](O)CN2C(=O)c2ccccn2)O1	–	–	–	·	–
COc1ccc(/C(C)=N/Nc2nncc3ccccc23)cc1	–	–	–	?	–
SMILES	HCMV inh	FMDV inh	Vaccinia mCherry	HCV inh	VACV Venus inh
Cc1ccccc1-n1nnnc1SCC(=O)Nc1ccc(N2CCN(C)CC2)cc1	–	–	–[7.34 µM]	–	–[7.34 µM]
CN(N=O)c1ccc2c(c1)Cc1ccccc1-2	·	·	–	·	–
CC(=O)N1CCN(c2ccc(NCc3ccc(-c4ccc(Br)cc4)o3)cc2)CC1	-80	?	·	·	·
CCCc1cc(=O)oc2cc(C)c3c(C)coc3c12	–	·	–	10µM	–
CCOc1ccc(CNC(=O)C2CCCN(c3nn4cc(-c5ccc(F)cc5)nc4s3)C2)cc1 (stereo unspecified)	+	–	–	·	–
O=S(=O)(Nc1nc2ccccc2nc1Nc1cccc(S(=O)(=O)N2CCCCC2)c1)c1ccccc1	-82.7	?	11.2µM	?	?
O=C(Nc1nc2ccc(F)cc2s1)c1ccc([N+](=O)[O-])o1	?	–	?	·	10µM
Cc1cccc(N2CCN(C(=O)C3CCN(c4ncnc5c4nc4n5CCCCC4)CC3)CC2C)c1 (stereo unspecified)	-96.1!	31.6µM	?	5.62µM	?
CC(=O)OC(C)C1C2=C(C(=O)CC1(C)O)C(=O)c1c(ccc(-c3ccc4c(c3O)C(=O)C3=C(C4=O)C(C(C)OC(C)=O)C(C)(O)CC3=O)c1O)C2=O (stereo unspecified)	-68	18µM	?	?	–
